Values joined by “and” are separate entries in the source; they are usually repeats but may differ in a detail not shown here. Identical values can stand only once. Inconclusive results are not listed. Entries that show only a call come without a potency. Active and inactive are the calls of the source. Unless noted, the call rests on the fitted dose curve; in most records, active means well fitted curve in the direction sought with a large enough effect in the repeat runs; inconclusive means weak or mixed curves; inactive means no such curve, though single readings can be large; an effect the other way counts as inactive or inconclusive.
How the values were obtained:
[1] = qHTS assay to identify small molecule antagonists of the sonic hedgehog signaling (Shh) pathway (AID 1259369; calls by dose curve; further: nearly all actives have a fitted effect of over 45% in size; further: potency means the concentration at half of the fitted maximal effect)
In short: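 Luminescence readout: firefly Luc under Gli1 response element in 3T3Gli1-Luc cells (NIH/3T3 clone). Antagonist mode, stimulation by conditioned medium; compound exposure 24hr at 37 C, 5% CO2.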

[2] = target: Estrogen receptor beta (Homo sapiens) (UniProt Q92731); assay: qHTS assay to identify small molecule antagonists of the estrogen receptor beta (ER-beta) signaling pathway (AID 1259378; active means well fitted inhibition curve with a large enough effect in the signal ratio in the repeat runs, not every such curve was filed as active; the % refers to the signal ratio; further: potency means the concentration at half of the fitted maximal effect)
Estrogen receptor beta (Homo sapiens), sequence (Q92731 whole entry, looked up): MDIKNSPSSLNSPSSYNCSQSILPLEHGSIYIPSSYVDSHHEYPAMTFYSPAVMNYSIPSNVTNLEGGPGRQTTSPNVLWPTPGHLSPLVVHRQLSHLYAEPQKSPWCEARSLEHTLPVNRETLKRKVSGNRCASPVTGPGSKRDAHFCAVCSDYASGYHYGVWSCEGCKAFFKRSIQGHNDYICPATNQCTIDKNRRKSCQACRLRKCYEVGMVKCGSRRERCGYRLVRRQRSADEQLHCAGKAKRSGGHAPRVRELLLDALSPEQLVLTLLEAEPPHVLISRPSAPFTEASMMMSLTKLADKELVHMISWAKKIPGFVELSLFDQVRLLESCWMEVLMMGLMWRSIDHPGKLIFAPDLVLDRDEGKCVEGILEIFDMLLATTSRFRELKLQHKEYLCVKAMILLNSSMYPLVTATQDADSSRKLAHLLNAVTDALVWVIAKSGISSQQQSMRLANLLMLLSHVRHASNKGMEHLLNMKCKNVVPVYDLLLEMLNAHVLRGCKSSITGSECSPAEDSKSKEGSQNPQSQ
In short: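 Antagonist mode: compounds added to beta-lactamase reporter HEK293T ER-beta-UAS cells stimulated with E2 (1nM final), 16 hr at 37C. LiveBLAzer B/G FRET substrate, 2 hours room temperature, fluorescence read-out.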

[3] = qHTS assay to identify small molecule agonists of the androgen receptor (AR) signaling pathway in the presence of an antagonist - cell viability counter screen (AID 1259379); further: nearly all actives have a fitted effect of over 25% in size; further: potency means the concentration at half of the fitted maximal effect
In short: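 Viability counter screen: CellTiter-Fluor fluorescence, measured in the same wells as the luciferase read-out. MDA-kb2 cells, 3,000/well, with nilutamide at 3.0uM final and compounds at 15 concentrations, 16 hr at 37C, 0% CO2.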

[4] = target: Androgen receptor (Homo sapiens) (UniProt P10275); assay: qHTS assay to identify small molecule agonists of the androgen receptor (AR) signaling pathway in the presence of an antagonist (AID 1259381; calls by dose curve; further: nearly all actives have a fitted effect of over 15% in size; further: potency means the concentration at half of the fitted maximal effect)
Androgen receptor (Homo sapiens), sequence (P10275 whole entry, looked up): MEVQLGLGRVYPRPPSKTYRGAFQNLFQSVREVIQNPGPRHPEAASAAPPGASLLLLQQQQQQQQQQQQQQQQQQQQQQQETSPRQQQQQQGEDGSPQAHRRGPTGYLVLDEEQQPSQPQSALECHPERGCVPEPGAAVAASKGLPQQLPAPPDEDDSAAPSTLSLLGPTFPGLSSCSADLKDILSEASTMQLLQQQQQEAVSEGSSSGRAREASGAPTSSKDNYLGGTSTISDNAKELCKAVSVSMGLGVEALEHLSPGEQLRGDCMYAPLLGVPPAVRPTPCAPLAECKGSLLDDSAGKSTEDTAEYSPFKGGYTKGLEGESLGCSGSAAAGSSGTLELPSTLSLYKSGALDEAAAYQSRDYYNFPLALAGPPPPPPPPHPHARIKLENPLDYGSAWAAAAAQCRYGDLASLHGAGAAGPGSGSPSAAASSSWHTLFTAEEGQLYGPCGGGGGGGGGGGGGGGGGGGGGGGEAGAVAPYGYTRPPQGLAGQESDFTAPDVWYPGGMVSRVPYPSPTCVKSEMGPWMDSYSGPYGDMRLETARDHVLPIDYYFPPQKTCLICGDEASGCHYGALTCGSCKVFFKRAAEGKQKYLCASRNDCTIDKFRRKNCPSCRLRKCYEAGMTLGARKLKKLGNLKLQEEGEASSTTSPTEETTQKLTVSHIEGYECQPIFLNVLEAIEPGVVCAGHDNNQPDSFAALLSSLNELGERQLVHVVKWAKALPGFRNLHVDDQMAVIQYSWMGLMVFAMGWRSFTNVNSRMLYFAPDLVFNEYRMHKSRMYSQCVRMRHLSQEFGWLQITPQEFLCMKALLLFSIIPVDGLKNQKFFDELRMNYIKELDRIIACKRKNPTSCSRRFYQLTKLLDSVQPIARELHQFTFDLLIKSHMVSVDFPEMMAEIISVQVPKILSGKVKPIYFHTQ
In short: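 Luciferase read-out (ONE-Glo, 30min room temperature) in MDA-kb2 MMTV-reporter cells; agonist mode run in presence of AR antagonist nilutamide, 3.0uM final. Compounds tested as 15-point series, 16hr exposure at 37C, 0% CO2.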

[5] = target: Estrogen receptor (Homo sapiens) (UniProt P03372); assay: qHTS assay to identify small molecule agonists of the estrogen receptor alpha (ER-alpha) signaling pathway in the presence of an antagonist (AID 1259383; calls by dose curve; further: top concentration of the series differs between compounds; nearly all actives have a fitted effect of over 15% in size)
Estrogen receptor (Homo sapiens), sequence (P03372 whole entry, looked up): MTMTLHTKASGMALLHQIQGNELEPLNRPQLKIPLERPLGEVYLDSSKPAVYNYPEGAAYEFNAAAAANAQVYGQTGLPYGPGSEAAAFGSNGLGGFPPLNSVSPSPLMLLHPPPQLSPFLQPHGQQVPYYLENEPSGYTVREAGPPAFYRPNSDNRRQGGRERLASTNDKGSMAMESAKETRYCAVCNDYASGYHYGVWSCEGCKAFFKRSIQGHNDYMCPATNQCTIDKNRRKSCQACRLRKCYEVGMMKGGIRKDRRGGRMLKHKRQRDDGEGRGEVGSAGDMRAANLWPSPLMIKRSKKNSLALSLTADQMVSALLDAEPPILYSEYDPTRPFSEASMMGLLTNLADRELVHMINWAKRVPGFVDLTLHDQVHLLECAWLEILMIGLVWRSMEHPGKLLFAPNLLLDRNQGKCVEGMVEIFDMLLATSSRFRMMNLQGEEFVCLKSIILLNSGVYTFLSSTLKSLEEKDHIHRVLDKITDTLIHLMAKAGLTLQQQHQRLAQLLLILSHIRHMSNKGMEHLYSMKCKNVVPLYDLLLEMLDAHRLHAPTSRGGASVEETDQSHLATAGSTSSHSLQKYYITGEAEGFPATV
In short: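 Luciferase luminescence (ONE-Glo, 30min at room temperature) measured in VM7Luc4E2 cells after 22hr compound exposure at 15 concentrations, with 10.0nM ICI-182,780 final present; cells express endogenous ER-alpha and carry four EREs upstream of luciferase.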

[6] = qHTS assay to identify small molecule agonists or antagonists of the thyroid stimulating hormone receptor (TSHR) signaling pathway - wild type cell line counter screen (AID 1259384; calls by dose curve)
In short: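 Counter screen in untransfected Hek293: compounds (15-point titration, triplicate) plus phosphodiesterase inhibitor Ro20-1724 added after 18 h plating; 30 min RT. Intracellular cAMP via competitive d2/cryptate immunoassay, 1 h incubation.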

[7] = target: Thyrotropin receptor (Homo sapiens) (UniProt P16473); assay: qHTS assay to identify small molecule antagonists of the thyroid stimulating hormone receptor (TSHR) signaling pathway (AID 1259385; calls by dose curve; further: nearly all actives have a fitted effect of over 20% in size; further: potency means the concentration at half of the fitted maximal effect)
Thyrotropin receptor (Homo sapiens), sequence (P16473 whole entry, looked up): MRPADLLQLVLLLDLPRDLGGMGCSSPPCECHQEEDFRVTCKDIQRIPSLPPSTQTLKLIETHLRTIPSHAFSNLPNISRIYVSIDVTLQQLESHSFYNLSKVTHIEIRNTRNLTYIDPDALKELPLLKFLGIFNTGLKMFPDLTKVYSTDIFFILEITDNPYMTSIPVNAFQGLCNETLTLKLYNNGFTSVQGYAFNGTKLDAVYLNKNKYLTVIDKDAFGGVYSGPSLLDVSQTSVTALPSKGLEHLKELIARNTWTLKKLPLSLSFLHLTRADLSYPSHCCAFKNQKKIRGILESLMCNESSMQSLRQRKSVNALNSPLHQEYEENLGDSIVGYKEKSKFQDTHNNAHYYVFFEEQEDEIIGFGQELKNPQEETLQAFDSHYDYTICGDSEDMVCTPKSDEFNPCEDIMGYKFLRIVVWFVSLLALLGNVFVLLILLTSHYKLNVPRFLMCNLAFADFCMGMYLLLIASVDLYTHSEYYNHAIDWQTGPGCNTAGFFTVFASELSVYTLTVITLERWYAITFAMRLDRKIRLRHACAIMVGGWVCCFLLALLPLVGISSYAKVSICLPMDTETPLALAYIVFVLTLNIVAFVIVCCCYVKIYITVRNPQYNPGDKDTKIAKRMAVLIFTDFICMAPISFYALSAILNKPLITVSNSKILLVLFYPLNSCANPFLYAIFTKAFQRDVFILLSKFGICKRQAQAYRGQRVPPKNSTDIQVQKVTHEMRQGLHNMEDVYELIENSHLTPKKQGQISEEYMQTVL
In short: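 Antagonist mode: compound-treated TSHR-expressing HEK293 cells were stimulated with 1.5 ng/mL TSH (final) in presence of Ro20-1724 for 30 min at RT. HTRF cAMP detection after 1 h; each compound tested at 15 concentrations, triplicate.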

[8] = qHTS assay to identify small molecule agonists of the estrogen receptor alpha (ER-alpha) signaling pathway in the presence of an antagonist - cell viability counter screen (AID 1259386);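 further: cells exposed to compounds for 22 h at 37 °C before the viability read; nearly all actives have a fitted effect of over 30% in size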; further: potency means the concentration at half of the fitted maximal effect
In short: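 Read-out: CellTiter-Fluor fluorescence after 1hr reagent incubation, measured in the same wells as the luciferase readout. VM7Luc4E2 cells were exposed to 15 compound concentrations with 10.0nM ICI-182,780 for 22hr at 37C.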

[9] = target: Progesterone receptor (Homo sapiens) (UniProt P06401); assay: qHTS assay to identify small molecule antagonists of the progesterone receptor (PR) signaling pathway (AID 1346795; active means well fitted inhibition curve with a large enough effect in the signal ratio in the repeat runs, not every such curve was filed as active; the % refers to the signal ratio; further: potency means the concentration at half of the fitted maximal effect)
Progesterone receptor (Homo sapiens), sequence (P06401 whole entry, looked up): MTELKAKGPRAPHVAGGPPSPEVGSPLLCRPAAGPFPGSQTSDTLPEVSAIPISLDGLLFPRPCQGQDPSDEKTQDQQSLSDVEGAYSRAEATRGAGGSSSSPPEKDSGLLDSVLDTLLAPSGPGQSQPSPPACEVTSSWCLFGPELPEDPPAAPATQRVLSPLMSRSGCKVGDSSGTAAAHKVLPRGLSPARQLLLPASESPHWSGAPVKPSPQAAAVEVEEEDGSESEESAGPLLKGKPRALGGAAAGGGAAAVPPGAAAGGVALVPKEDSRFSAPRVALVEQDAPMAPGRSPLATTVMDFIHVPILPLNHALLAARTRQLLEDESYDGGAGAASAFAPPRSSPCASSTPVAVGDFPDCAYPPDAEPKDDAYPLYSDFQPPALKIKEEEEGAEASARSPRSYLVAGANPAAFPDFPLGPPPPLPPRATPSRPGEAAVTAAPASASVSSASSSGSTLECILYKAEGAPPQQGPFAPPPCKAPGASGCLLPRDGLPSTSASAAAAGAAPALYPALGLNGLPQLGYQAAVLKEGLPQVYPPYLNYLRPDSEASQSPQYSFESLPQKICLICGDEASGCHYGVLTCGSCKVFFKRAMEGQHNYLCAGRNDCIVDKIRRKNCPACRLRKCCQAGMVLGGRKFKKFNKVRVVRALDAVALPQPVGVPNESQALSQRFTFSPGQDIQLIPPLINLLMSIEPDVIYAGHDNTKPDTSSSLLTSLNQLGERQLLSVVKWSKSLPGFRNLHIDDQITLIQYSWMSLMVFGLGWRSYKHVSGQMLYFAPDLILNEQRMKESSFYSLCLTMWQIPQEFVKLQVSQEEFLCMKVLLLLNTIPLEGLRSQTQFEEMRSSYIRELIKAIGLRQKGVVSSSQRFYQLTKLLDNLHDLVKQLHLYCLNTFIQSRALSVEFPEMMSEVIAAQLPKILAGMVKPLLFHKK
In short: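 Antagonist mode: compounds tested against 1 nM (final) promegestone stimulation in HEK293T cells expressing PR-UAS-bla reporter, 16 hr at 37C, 5% CO2; beta-lactamase activity detected via B/G FRET substrate after 2 hr at room temperature.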

[10] = qHTS assay to identify small molecule antagonists of the progesterone receptor (PR) signaling pathway - cell viability counter screen (AID 1346798); further: nearly all actives have a fitted effect of over 50% in size; further: potency means the concentration at half of the fitted maximal effect
In short: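 Counter screen for cytotoxicity: viability of PR-UAS-bla HEK293T cells was measured with CellTiter-Glo luminescence following 16 hr compound exposure in the presence of R5020.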

[11] = qHTS assay to identify small molecule agonists of the progesterone receptor (PR) signaling pathway - cell viability counter screen (AID 1346799; calls by dose curve; further: nearly all actives have a fitted effect of over 45% in size; further: potency means the concentration at half of the fitted maximal effect)
In short: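 Cells (PR-UAS-bla HEK293T) are plated at 3,000/well in 2% charcoal-stripped FBS medium, rested 6 hr, dosed and incubated 16 hr at 37C. CellTiter-Glo is then added and luminescence measured after 30 min at room temperature.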

[12] = qHTS assay to identify small molecule antagonists of the TGF-beta/Smad signaling pathway - cell viability counter screen (AID 1346824); further: nearly all actives have a fitted effect of over 50% in size; further: potency means the concentration at half of the fitted maximal effect
In short: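 Cytotoxicity counter-screen run in the same wells as the beta-lactamase Smad reporter read: CellTiter-Glo luminescence after 30 min at room temperature. HEK 293T SBE-bla cells had 5 hr compound exposure at 37 C with TGF-beta1 (0.25 ng/mL stock).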

[13] = qHTS assay to identify small molecule agonists of the TGF-beta/Smad signaling pathway - cell viability counter screen (AID 1346829); further: nearly all actives have a fitted effect of over 45% in size; further: potency means the concentration at half of the fitted maximal effect
In short: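 HEK 293T SBE-bla line, 5 hr compound exposure at 37 C, multiplexed CellTiter-Glo viability read by luminescence.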

[14] = qHTS assay to identify small molecule agonists of the TGF-beta/Smad signaling pathway (AID 1346859; active means well fitted activation curve with a large enough effect in the signal ratio in the repeat runs, not every such curve was filed as active; the % refers to the signal ratio; further: series mostly up to about 77 µM)
In short: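 Reporter line: HEK 293T with stably integrated SBE-controlled beta-lactamase. Compound exposure lasts 5 hr at 37 C and 5% CO2; substrate loading follows for 2 hr at room temperature, with emission read at 460 and 530 nm.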

[15] = qHTS assay to identify small molecule agonists of the estrogen receptor beta (ER-beta) signaling pathway - cell viability counter screen (AID 1259380); further: nearly all actives have a fitted effect of over 30% in size; further: potency means the concentration at half of the fitted maximal effect
In short: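 Luminescence read-out (CellTiter-Glo, 30 min, room temp) taken in the same wells as the beta-lactamase reporter assay; ER-beta-UAS-bla HEK293T cells exposed to DMSO-dissolved compounds for 16 hr at 37C in 2% charcoal-stripped FBS medium.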

[16] = qHTS assay to identify small molecule antagonists of the estrogen receptor beta (ER-beta) signaling pathway - cell viability counter screen (AID 1259382); further: nearly all actives have a fitted effect of over 55% in size; further: potency means the concentration at half of the fitted maximal effect
In short: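 Luminescent ATP read-out (CellTiter-Glo, 30 min, RT) taken in the same wells as the bla reporter assay. HEK293T ER-beta-UAS-bla cells in 2% charcoal-stripped FBS were exposed to compounds with 1nM E2 for 16 hr at 37C.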

[17] = target: Progesterone receptor (Homo sapiens) (UniProt P06401); assay: qHTS assay to identify small molecule agonists of the progesterone receptor (PR) signaling pathway (AID 1346784; calls by dose curve; further: nearly all actives have a fitted effect of over 30% in size)
In short: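 Cells (PR-UAS-bla HEK 293T, GripTite) were plated in assay medium containing 2% charcoal-stripped FBS and incubated 6 hr. Test compounds in DMSO were added for 16 hr at 37C. FRET substrate was then loaded for 2 hr at room temperature before fluorescence reading.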

[18] = target: Thyrotropin-releasing hormone receptor (Homo sapiens) (UniProt P34981); assay: qHTS assay to identify small molecule antagonists of the thyrotropin-releasing hormone receptor (TRHR) signaling pathway (AID 1346877; active means well fitted inhibition curve with a large enough effect in the repeat runs, not every such curve was filed as active; further: series mostly up to about 51 µM)
Thyrotropin-releasing hormone receptor (Homo sapiens), sequence (P34981 whole entry, looked up): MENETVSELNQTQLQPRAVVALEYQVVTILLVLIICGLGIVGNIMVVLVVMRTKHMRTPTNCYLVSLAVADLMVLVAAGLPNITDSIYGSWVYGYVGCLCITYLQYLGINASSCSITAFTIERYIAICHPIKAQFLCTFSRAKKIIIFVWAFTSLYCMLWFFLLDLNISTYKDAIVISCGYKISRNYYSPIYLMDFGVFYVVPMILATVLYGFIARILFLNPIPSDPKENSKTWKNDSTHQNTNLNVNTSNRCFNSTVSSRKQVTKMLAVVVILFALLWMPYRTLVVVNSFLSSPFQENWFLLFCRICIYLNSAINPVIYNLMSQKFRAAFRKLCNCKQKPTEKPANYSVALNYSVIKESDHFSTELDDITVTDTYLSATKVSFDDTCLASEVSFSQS
In short: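 HEK293/TRHR cells, 18 h, 37 °C; Ca2+ dye 2 h; cpd 5 min RT; TRH 1 nM final; fluorescence read 3 min, 1 s intervals; 15 concs, triplicate.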

[19] = target: Thyrotropin-releasing hormone receptor (Homo sapiens) (UniProt P34981); assay: qHTS assay to identify small molecule agonists of the thyrotropin-releasing hormone receptor (TRHR) signaling pathway (AID 1346891; calls by dose curve;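 further: HEK293 cells expressing TRHR with calcium dye readout; series mostly up to about 58 µM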)
In short: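 Cells: TRHR-Hek293, seeded and incubated 18 h. Dye loading: 2 h at 37 °C. Compound added from DMSO stock by pin tool. Read-out: kinetic calcium fluorescence over 3 min.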

SMILES | Potency [1] | Potency [2] | Potency [3] | Potency [4] | Potency [5] | outcome [6] | Potency [7] | Potency [8] | Potency [9] | Potency [10] | Potency [11] | Potency [12] | Potency [13] | Potency [14] | Potency [15] | Potency [16] | Potency [17] | Potency [18] | Potency [19]
N#CSc1ccc(N)c([N+](=O)[O-])c1 | 12.3 µM (active) | 19.4 µM (active) | 54.8 µM (active) | inactive | inactive | inactive | 61.5 µM (active) | 48.9 µM (active) | 30.8 µM (active) | inactive | inactive | inactive | inactive | inactive | – | – | – | – | –
Oc1ccc2c(c1)-c1ccccc1C2 | 13.7 µM (active) | – | inactive | inactive | – | inactive | inactive | inactive | 17.2 µM (active) | inactive | inactive | – | inactive | inactive | inactive | inactive | inactive | inactive | inactive
CCCCCCCCCCCCCC[P+](CCCC)(CCCC)CCCC (tested in a mixture with another compound) | 0.138 µM (active) | – | 7.74 µM (active) | inactive | inactive | inactive | 69 µM (active) | 8.69 µM (active) | – | 30.8 µM (active) | 30.8 µM (active) | – | 31.1 µM (active) | – | 19.4 µM (active) | 27.5 µM (active) | – | inactive | inactive
Oc1ccc(Cl)cc1Sc1cc(Cl)ccc1O | 26.6 µM (active) | 18.8 µM (active) | 21.6 µM (active) and 26.6 µM (active) | – | inactive | – | – | 29.8 µM (active) | 7.68 µM (active) and 9.44 µM (active) | 54.4 µM (active) | inactive | inactive | inactive | inactive | 48.5 µM (active) and 29.8 µM (active) | 48.5 µM (active) | – | – | –
CCN(CC)CCNC(=O)c1c(C)[nH]c(/C=C2\C(=O)Nc3ccc(F)cc32)c1C | 3.35 µM (active) | 33.5 µM (active) | 29.8 µM (active) | – | – | – | – | 2.98 µM (active) | – | 11.9 µM (active) | – | inactive | inactive | inactive | 11.9 µM (active) | 11.9 µM (active) | – | inactive | inactive
C=CC(=O)OCC(CO)(COC(=O)C=C)COC(=O)C=C | 1.54 µM (active) and 3.86 µM (active) | – | 19.4 µM (active) and 24.3 µM (active) | inactive | inactive | inactive | inactive | 17.3 µM (active) and 27.3 µM (active) | – | 17.3 µM (active) and 27.3 µM (active) | – | – | – | – | 13.7 µM (active) and 19.3 µM (active) | 19.4 µM (active) and 19.3 µM (active) | – | inactive | inactive
O=C1C=CC(=O)N1 | 1.58 µM (active) | 28 µM (active) | 49.8 µM (active) | 8.86 µM (active) | inactive | inactive | – | 70.4 µM (active) | – | 55.9 µM (active) | 62.8 µM (active) | – | – | inactive | 55.9 µM (active) | 28 µM (active) | – | inactive | inactive
NC(=O)N1C(=O)C(C(=O)c2cc(Cl)cs2)c2cc(F)c(Cl)cc21 (stereo not drawn) | 6.86 µM (active) | – | 7.7 µM (active) | inactive | inactive | inactive | inactive | 24.3 µM (active) | – | 30.6 µM (active) | 43.3 µM (active) | inactive | inactive | inactive | 30.6 µM (active) | 30.6 µM (active) | – | inactive | inactive
NC(=O)C1(N2CCCCC2)CCN(CCCN2c3ccccc3CCc3ccc(Cl)cc32)CC1 | 8.41 µM (active) | 11.9 µM (active) | 23.7 µM (active) | – | inactive | inactive | 29.8 µM (active) | – | 23.7 µM (active) | 23.7 µM (active) | 16.8 µM (active) | – | – | – | 13.3 µM (active) | 21.1 µM (active) | – | inactive | inactive
Cc1cc(CCN2CCN(c3nsc4ccccc34)CC2)cc2c1NC(=O)CC2(C)C | 1.37 µM (active) | – | 30.6 µM (active) | inactive | inactive | inactive | – | 48.6 µM (active) | 19.3 µM (active) | 30.6 µM (active) | 27.3 µM (active) | 54.9 µM (active) | – | – | 21.7 µM (active) | 19.3 µM (active) | – | – | –
CCCCC(CC)CN=C(N)NC(N)=NCCCCCCN=C(N)NC(N)=NCC(CC)CCCC (stereo not drawn) | 3.76 µM (active) | – | 18.8 µM (active) | inactive | inactive | – | – | 23.7 µM (active) | – | – | – | 19 µM (active) | 23.9 µM (active) | – | 23.7 µM (active) | 13.3 µM (active) | – | – | inactive
CN1CCN(CCC(=O)N2c3ccccc3Sc3ccc(C(F)(F)F)cc32)CC1 | 3.35 µM (active) | 21.1 µM (active) | 29.8 µM (active) | inactive | inactive | inactive | – | inactive | 26.6 µM (active) | 18.8 µM (active) | 23.7 µM (active) | inactive | inactive | inactive | – | 16.8 µM (active) | – | – | inactive
Cc1nc(-c2ccc3c(c2)CCN(CCC2CCC(NC(=O)/C=C/c4ccc(F)cc4)CC2)CC3)no1 (stereo not drawn) | inactive | – | inactive | inactive | inactive | inactive | inactive | inactive | inactive | inactive | inactive | – | inactive | inactive | inactive | inactive | inactive | inactive | inactive
